Measurements published in PubChem BioAssay (NCI).
This is part of a sample that, as a whole, favours compounds with a hit. Of some 83,000 tested, about 20% had one in any assay.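 Assay: single dose, 48 h. Readout: percent growth (0 = no net growth; negative = cell death). Active: <10.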 Activity calls are given as the source filed them.

What was measured:
Experiment in all cases: NCI-60 one-dose screen, 48 h (100 = growth as untreated, 0 = no growth, -100 = all killed)
Details in all cases: 10 µM unless noted
[1] = test system: NCI-H23 lung
[2] = test system: NCI-H226 lung
[3] = test system: NCI-H322M lung
[4] = test system: HOP-62 NSCLC
[5] = test system: NCI-H460 lung
[6] = test system: HOP-92 NSCLC
[7] = test system: NCI-H522 lung
[8] = test system: A549/ATCC NSCLC
[9] = test system: 786-0 renal
[10] = test system: COLO 205 colon

Measured: growth

Cc1ccc(C(c2c(O)c3cc(Br)ccc3[nH]c2=O)c2c(O)c3cc(Br)ccc3[nH]c2=O)cc1
inactive: [1] 86.7% | [2] 74% | [3] 96.7% | [4] 77% | [5] 89.5% | [6] 74.1% | [7] 77.8% | [8] 89.5% | [9] 92.6%

CCCCCCc1nc2nc(Cl)c(Cl)nc2[nH]1
active: [6] -13.8%
inactive: [1] 34.8% | [2] 63.2% | [3] 96% | [4] 88.1% | [5] 52.7% | [7] 32.6% | [8] 53.2% | [9] 65.8%

COc1ccc(C2CC(c3cccc(Nc4ccncc4)c3)=NN2c2ccccc2)cc1 (stereo not given)
active: [5] -40.8% | [9] -4.64%
inactive: [1] 82.8% | [2] 94.7% | [3] 68.2% | [4] 43.9% | [6] 47.6% | [7] 39.9% | [8] 39.9%

Nc1nc(N)nc(NCc2ccccc2)n1
inactive: [1] 97.1% | [2] 95.4% | [3] 95.4% | [4] 105% | [5] 109% | [6] 108% | [7] 99.3% | [8] 101% | [9] 102%

Clc1ccc(N2N=C(c3cccc(Nc4ccncc4)c3)CC2c2ccc3c(c2)OCO3)cc1 (stereo not given)
inactive: [1] 83.6% | [2] 82.5% | [3] 68.6% | [4] 42.4% | [6] 47.9% | [7] 57.2% | [8] 36.4% | [9] 56.9%
active: [5] -65.4% | [10] -52.8%

Cc1ccccc1CNc1ccc(N2CCOCC2)cc1
inactive: [1] 99.1% | [2] 107% | [3] 98.3% | [4] 117% | [5] 112% | [6] 115% | [7] 101% | [8] 103% | [9] 107%

COc1ccccc1Nc1cc(O)c2c(=O)cc(-c3ccccc3)oc2c1
active: [7] 7.64%
inactive: [1] 51.5% | [2] 76.8% | [3] 80.1% | [4] 35.6% | [5] 11.4% | [6] 62.2% | [8] 33.7% | [9] 49.2%

NC(=O)c1cccc(-c2ccccc2N2CCCCC2)c1
inactive: [1] 103% | [2] 98.9% | [3] 91% | [4] 99.5% | [5] 108% | [6] 103% | [7] 85.7% | [8] 99.1% | [9] 85.3%

COc1cc(C2CC(c3cccc(Nc4ccncc4)c3)=NN2c2cc(Cl)cc(Cl)c2)cc(OC)c1OC (stereo not given)
active: [4] -29.2% | [5] -68.4% | [7] 0.35% | [10] -58.7%
inactive: [1] 77.8% | [2] 87% | [3] 64.2% | [6] 37.4% | [8] 17.9% | [9] 101%

COc1cc(-c2cc(=O)oc3cc(O)ccc23)c(OC)c2c1OCO2
inactive: [1] 83.5% | [2] 86.4% | [3] 89.4% | [4] 92.7% | [5] 88.9% | [6] 79% | [7] 81.7% | [8] 87% | [9] 95.6%

CCN(CC)CCSCCCNc1c(C)cnc2cc(Cl)ccc12
inactive: [1] 89.8% | [2] 100% | [3] 90.8% | [4] 85.2% | [5] 96.8% | [6] 81.6% | [7] 102% | [8] 95.9% | [9] 82.7% | [10] 61.4%

O=C1c2ccccc2-c2c1c1c(NCCCO)nc3ccccc3c1n2Cc1ccccc1
active: [4] -35.5% | [5] -29% | [6] -33.4% | [9] -74.3%
inactive: [1] 35.1% | [2] 21.5% | [3] 29.6% | [7] 23.3% | [8] 16% | [10] 62%

O=C(/C=C\c1ccc(OCCCCCC[P+](c2ccccc2)(c2ccccc2)c2ccccc2)cc1)c1ccc2c(c1)OCCO2
inactive: [3] 22.3% | [8] 12.1%
active: [1] 3.95% | [2] -0.25% | [4] -21.8% | [5] -12.4% | [6] -29.2% | [7] -6.94% | [9] 5.76% | [10] -58.6%

O=C1OC(=O)C2C1CC=CC2c1ccccc1 (stereo not given)
inactive: [1] 84.7% | [2] 90.6% | [3] 102% | [4] 78.8% | [5] 75.5% | [6] 85.3% | [7] 93.6% | [8] 88% | [9] 94.9%

COc1c(Cl)cc(Cl)c2ccc(C=C3C(=O)N(C)C(=O)N(C)C3=O)nc12
inactive: [1] 104% | [2] 100% | [3] 106% | [4] 37.3% | [5] 96.8% | [6] 119% | [7] 92.2% | [8] 111% | [9] 53.7% | [10] 110%

COc1ccc(-c2nc(N/N=C/c3ccco3)nc(N3CCOCC3)c2C#N)cc1
inactive: [1] 81% | [2] 84.8% | [3] 87.1% | [4] 68.1% | [5] 66.4% | [6] 49.2% | [7] 76.9% | [8] 81.9% | [9] 54.7%

CCOc1ccc(/C=N/Nc2cc(C)nc3ccc(Cl)cc23)cc1
active: [5] 3.37%
inactive: [1] 78.9% | [2] 79.5% | [3] 66.9% | [4] 94.4% | [6] 50.5% | [7] 58.4% | [8] 59.9% | [9] 33.2% | [10] 21%

COc1cc(CCNc2nc3cc(N)cc(N)c3nc2-c2ccccc2)cc(OC)c1
active: [4] -35.1% | [6] -71.2% | [7] -65.1% | [9] -60%
inactive: [1] 19.3% | [2] 90.5% | [3] 23.8% | [5] 34.1% | [8] 78.3%

Fc1ccc2nc3c(cc2c1)CSc1nnc(-c2ccc[nH]c2=S)n1N3
inactive: [1] 92.7% | [2] 93.3% | [3] 106% | [4] 93.3% | [5] 105% | [6] 78.1% | [7] 86.8% | [8] 108% | [9] 89.7%

Clc1ccc2c(c1)c(-c1ccccc1)nc1nncn12
inactive: [1] 98.6% | [2] 114% | [3] 114% | [4] 105% | [5] 117% | [6] 119% | [7] 93.1% | [8] 106% | [9] 94.2%

O=C(Cc1ccc(/C=C/C(=O)c2ncc[nH]2)cc1)Nc1ccc(C(F)(F)F)cc1
inactive: [1] 33.4% | [2] 78.9% | [3] 71.5% | [4] 25.8% | [5] 27.1% | [6] 70% | [7] 54.7% | [8] 30.8%
active: [9] -43.1%

C#Cc1cccc(NC(=O)Nc2ccc(NC(=O)CCl)cc2)c1
inactive: [3] 86.8% [8.25 µM] | [8] 45.3% [8.25 µM]
active: [1] -66.6% [8.25 µM] | [2] -27.4% [8.25 µM] | [4] -6.94% [8.25 µM] | [5] -23.9% [8.25 µM] | [6] -66.5% [8.25 µM] | [7] -70.8% [8.25 µM] | [9] -71.5% [8.25 µM]

CCCCCCC/C=C/[C@H]1O[C@]2(O)C(=O)C=C3C[C@@H](O[C@@H]4O[C@H](CO)[C@@H](O)C(O)[C@@H]4O)C[C@@H]3[C@H]2C=C1C (stereo not given in full)
inactive: [1] 43.6% | [3] 54.3% | [5] 38.3% | [6] 11.8% | [8] 59.8%
active: [2] -20.8% | [4] 1.36% | [7] -57.6% | [9] -52.4%

O=C(CNCCO)Nc1ccc2ncnc(Nc3ccc(OCc4cccc(F)c4)c(Cl)c3)c2c1
inactive: [1] 98.9% | [2] 93.8% | [3] 33.4% | [4] 87% | [5] 88.7% | [6] 55.8% | [7] 46.3% | [8] 71.6% | [9] 69.6%

CN(C)C(C(N)=O)c1ccc(Cl)cc1 (stereo not given)
inactive: [1] 104% | [2] 103% | [3] 103% | [4] 99.6% | [5] 109% | [6] 71.4% | [7] 96.1% | [8] 96.6% | [9] 96.1%

CCNC(=O)c1[nH]cc(-c2ccc(OC)cc2)c1-c1cc(OC)c(OC)c(OC)c1
inactive: [1] 60.3% | [2] 83% | [3] 51.6% | [4] 45% | [5] 13.7% | [7] 17.6% | [8] 51.1% | [9] 47.5% | [10] 32.5%
active: [6] 8.85%

Fc1ccc(-n2cc(COc3ncnc4sc5c(c34)CCCC5)nn2)cc1Cl
inactive: [1] 96.8% | [2] 94.4% | [3] 100% | [4] 96.3% | [5] 102% | [6] 109% | [7] 84% | [8] 98.4% | [9] 98.1%

O=C1Nc2c(ccc(Cl)c2Cl)/C1=C/c1ccc([N+](=O)[O-])cc1
inactive: [1] 91.3% | [2] 159% | [3] 84.9% | [4] 90.6% | [5] 107% | [6] 95.5% | [7] 88.7% | [8] 29.2% | [9] 59.7%

NC(=S)N/N=C(\c1ccc(Cl)cc1)C1CC1
inactive: [1] 89.7% | [2] 74.7% | [3] 88% | [4] 80.1% | [5] 102% | [6] 97.2% | [7] 97.3% | [8] 92.5% | [9] 105% | [10] 92.6%
